# Results as given in PubChem BioAssay (NCI).
# Compounds without any hit were thinned out: in the full panel of roughly 83,000, 20% have a hit.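 Note: values are percent growth. 100 is the growth of untreated cells, values between 100 and 0 indicate rising inhibition; between -100 and 0 indicates cell death.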 Unmarked numbers belong to inactive results. Activity calls are given as the source filed them. How the source made its calls: active means growth percent below 10; inactive means the rest.
# System: HS 578T breast
# Assay: NCI-60 one-dose screen, 48 h (100 = growth as untreated, 0 = no growth, -100 = all killed)
# Conditions: 10 µM
row,SMILES,growth
1,COc1ccc(/C=C/C(=O)c2ccc(N3CCN(C)CC3)cc2)c(C(F)(F)F)c1,18.8%
2,Nc1n[nH]c2cccc(C#Cc3cccc(NC(=O)Nc4cc(C(F)(F)F)cc(C(F)(F)F)c4)c3)c12,-20.5% (active)
3,O=C(Nc1ccc(Cl)c([N+](=O)[O-])c1)Nc1ccc(Cl)c([N+](=O)[O-])c1,45.1%
4,O=C(Nc1nc2ccc([N+](=O)[O-])cc2s1)Nc1cc(Cl)ccc1I,-21.5% (active)
5,O=C1CCC(N2Cc3cc(NC(=O)COc4ccccc4)ccc3C2=O)C(=O)N1 (stereo not given),36.3%
6,CN1CCc2c(sc3ncnc(N/N=C/c4cn(-c5ccccc5)nc4-c4ccc(Cl)cc4)c23)C1,46.6%
7,C=CC(=O)Nc1ccc(C(=O)/C=C/c2ccc(N(C)CCF)cc2)c(O)c1,19.7%

# System: NCI/ADR-RES ovarian
# Assay: as above
# Conditions: 10 µM
row,SMILES,growth
1,Cc1ccc(F)cc1N/C=c1\s/c(=C(\C#N)C(=O)Nc2ccccc2)n(-c2ccccc2)c1=O,42.6%
2,COc1ccc([C@H]2C(C(=O)c3ccc(Cl)cc3)C3(N[C@@H]2c2ccccc2)C(=O)Nc2ccc(Cl)cc23)cc1 (stereo not given in full),-47.1% (active)
3,O=C1Nc2cc(-c3ccc(NC(=O)c4cccc([N+](=O)[O-])c4)cc3)ccc2/C1=C/c1ccc[nH]1,89.5%
4,CCCn1c(=O)c2[nH]c(-c3ccc(OCc4nc5ccc(F)cc5[nH]4)cc3)nc2n(CCC)c1=O,64.9%
5,CCCS(=O)(=O)c1oc(-c2ccc(F)cc2)nc1S(=O)(=O)c1ccc(F)cc1,-52.2% (active)
6,O=C(CSc1nnc(-c2c[nH]c3ccccc23)n1-c1ccccc1)Nc1ccc(C(=O)/C=C/c2ccc(Br)cc2)cc1,94.9%
7,CCOC(=O)C1=C(N)N(c2ccc(Cl)cc2)C2=C(C(=O)CC(C)(C)C2)C1c1ccc(N2CCOCC2)cc1 (stereo not given),97.4%
8,COc1ccc2[nH]cc(/C=N/Nc3ccc(Br)cn3)c2c1,7.9% (active)
9,O/N=C(\CSc1nnc(-c2c[nH]c3ccccc23)n1-c1ccccc1)c1ccc(Cl)cc1,-70.2% (active)
10,COc1ccc2[nH]c(O)c(N=NC(=O)COc3ccc(NC(=O)Nc4ccc(Cl)c(Cl)c4)cc3)c2c1,84.4%
11,C=C1CC[C@H](C(=C)C)[C@H]2C=C(C)C(=O)C3=C(C(=O)[C@@](C)(O)C3)[C@H]12,-31.1% (active)
12,O=S(=O)(Nc1ncccn1)c1ccc(-n2c(-c3ccccc3)nc(-c3ccccc3)c2-c2ccccc2)cc1,95.3%
13,COc1cccc(/C=C2\N=C(C)N(CCc3ccc(S(N)(=O)=O)cc3)C2=O)c1,104%
14,CN(C)c1ccc(/C=C/C(=O)c2ccc(NC(=O)CN3C(=O)NC(C)(c4ccccc4)C3=O)cc2)cc1 (stereo not given),86.6%
15,O=C(O)CCCCCCCCCCN1C(=O)/C(=C/c2cnc(-c3ccccc3)s2)SC1=S,57.5%
16,COc1ccc(-c2ccc(/C=N/NC(=O)c3[nH]c4ccc(Br)cc4c3-c3ccccc3)s2)cc1,59.9%
17,O=C1N/C(=N\c2nccs2)S/C1=C\c1cccs1,-0.769% (active)
18,O=C(CNc1nc(-c2ccccc2)cs1)Nc1ccccc1,-22.8% (active)
19,COc1cc2c3c(n(CCCNC(C)C)c(=O)c2cc1OC)-c1nc2c(cc1C3=O)OCO2,-72% (active)

row,SMILES,growth
1,Cc1cccc(-c2nc(Nc3ccccc3C(=O)O)c3ccccc3n2)c1,24.8%
2,Oc1ccc(/C=C2\CCCc3cc4ccc(O)cc4[o+]c32)c(O)c1,-24.7% (active)
3,N#Cc1ccc(-c2nn(-c3ccc(C(=O)O)cc3)cc2CNc2ccc(Cl)cc2)cc1,67.7%
4,COc1ccc2nc(Cl)c(-c3cc(-c4ccccc4)nc(=S)[nH]3)cc2c1,40.9%
5,Cc1ccc(NC(=O)c2ccc(-n3c(=O)[nH]c4ccccc4c3=O)cc2)cc1,80.2%
6,Nc1nc(Nc2ccc(Cl)cc2)n(Cc2cccc(Br)c2)n1,-25% (active)
7,O=C(CN1CCN(c2ncnc3c2cnn3-c2ccccc2)CC1)Nc1nncs1,-32.6% (active)
8,O=c1c2ccccc2nc(COc2ccccc2)n1/N=C/c1ccc(N2CCOCC2)cc1,58.1%
9,Cn1c(O)c(N=Nc2nc(-c3cc4ccccc4oc3=O)cs2)c2cc(Br)ccc21,68.4%
10,O=c1nc(-c2ccccc2)cc(-c2cc3ccccc3nc2Cl)[nH]1,-70.1% (active)
11,C/C(=N\NC(N)=S)c1ccc(Nc2nc(SC(C)C)nc(-c3ccccc3)c2C#N)cc1,61.6%
12,COc1ccc(/C=C/C(=O)c2ccc(N3CCN(C)CC3)cc2)c(C(F)(F)F)c1,59.3%
13,Nc1n[nH]c2cccc(C#Cc3cccc(NC(=O)Nc4cc(C(F)(F)F)cc(C(F)(F)F)c4)c3)c12,-48.9% (active)
14,O=C(Nc1ccc(Cl)c([N+](=O)[O-])c1)Nc1ccc(Cl)c([N+](=O)[O-])c1,6.5% (active)
15,O=C(Nc1nc2ccc([N+](=O)[O-])cc2s1)Nc1cc(Cl)ccc1I,-34.5% (active)
16,O=C1CCC(N2Cc3cc(NC(=O)COc4ccccc4)ccc3C2=O)C(=O)N1 (stereo not given),37.8%
17,O=C(c1ccc(-n2c(=O)[nH]c3ccccc3c2=O)cc1)N1CCOCC1,106%
18,CN1CCc2c(sc3ncnc(N/N=C/c4cn(-c5ccccc5)nc4-c4ccc(Cl)cc4)c23)C1,-35.3% (active)
19,C=CC(=O)Nc1ccc(C(=O)/C=C/c2ccc(N(C)CCF)cc2)c(O)c1,0.782% (active)
